Experimental data as given in paper PMC13423814.

molecular target: CHTOP (UniProt Q9Y3Y2); conditions: DSSO, in cells
Sequence (Q9Y3Y2 whole entry): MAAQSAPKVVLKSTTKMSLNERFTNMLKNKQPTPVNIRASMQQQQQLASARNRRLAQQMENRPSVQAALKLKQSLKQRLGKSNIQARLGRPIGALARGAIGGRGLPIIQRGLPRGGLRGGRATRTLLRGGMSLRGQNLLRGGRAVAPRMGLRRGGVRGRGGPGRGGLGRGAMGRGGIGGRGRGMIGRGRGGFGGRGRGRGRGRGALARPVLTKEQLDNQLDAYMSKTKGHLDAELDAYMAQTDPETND

Chain of DDX39B, Q13838 (Q13838 whole entry): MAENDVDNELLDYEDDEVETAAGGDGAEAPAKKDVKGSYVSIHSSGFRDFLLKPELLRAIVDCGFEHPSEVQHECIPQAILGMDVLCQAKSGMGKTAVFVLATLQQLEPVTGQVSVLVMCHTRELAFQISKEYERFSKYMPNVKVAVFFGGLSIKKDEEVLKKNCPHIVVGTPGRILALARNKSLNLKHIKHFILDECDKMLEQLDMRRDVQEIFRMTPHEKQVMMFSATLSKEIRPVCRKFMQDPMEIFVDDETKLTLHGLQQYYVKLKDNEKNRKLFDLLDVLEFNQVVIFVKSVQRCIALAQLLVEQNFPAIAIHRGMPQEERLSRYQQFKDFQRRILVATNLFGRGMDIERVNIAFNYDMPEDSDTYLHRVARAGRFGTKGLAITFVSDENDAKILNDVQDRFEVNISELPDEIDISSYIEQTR
Chain of EIF4A3, P38919 (P38919 whole entry): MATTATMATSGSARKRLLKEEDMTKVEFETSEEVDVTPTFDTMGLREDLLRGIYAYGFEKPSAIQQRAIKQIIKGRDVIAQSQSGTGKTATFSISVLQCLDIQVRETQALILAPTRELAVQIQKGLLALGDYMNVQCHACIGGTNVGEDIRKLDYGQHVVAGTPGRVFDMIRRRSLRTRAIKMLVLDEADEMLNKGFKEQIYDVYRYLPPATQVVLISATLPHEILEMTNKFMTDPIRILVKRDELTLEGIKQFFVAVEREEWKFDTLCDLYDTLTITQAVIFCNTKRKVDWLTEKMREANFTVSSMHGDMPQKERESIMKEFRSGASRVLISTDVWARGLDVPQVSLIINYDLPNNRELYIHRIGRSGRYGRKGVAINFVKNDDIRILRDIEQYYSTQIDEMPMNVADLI
Chain of DDX39A, O00148 (O00148 whole entry): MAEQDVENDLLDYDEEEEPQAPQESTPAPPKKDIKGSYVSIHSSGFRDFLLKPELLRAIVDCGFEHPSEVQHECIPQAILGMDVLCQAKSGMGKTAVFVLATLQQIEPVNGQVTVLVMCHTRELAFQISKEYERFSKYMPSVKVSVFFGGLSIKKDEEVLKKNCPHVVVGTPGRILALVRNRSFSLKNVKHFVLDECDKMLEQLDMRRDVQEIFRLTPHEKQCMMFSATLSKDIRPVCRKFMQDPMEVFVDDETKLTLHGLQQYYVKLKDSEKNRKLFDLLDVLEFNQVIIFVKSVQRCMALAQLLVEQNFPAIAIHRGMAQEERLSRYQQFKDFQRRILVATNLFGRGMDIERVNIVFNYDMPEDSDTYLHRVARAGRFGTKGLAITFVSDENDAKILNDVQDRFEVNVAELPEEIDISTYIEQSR

**Q.** Which cross-linked residues does the source give for DDX39A, O00148 here?
**A.** Its cross-linked residues is “K187 - S225”.

**Q.** With DDX39B, Q13838 as the substance, how does the cross-linked residues read?
**A.** Its cross-linked residues is “K188 - K226”.

**Q.** Which cross-linked residues does the source give for EIF4A3, P38919 here?
**A.** The cross-linked residues was “K152 - K81”.
